Assay in all cases: NCI-60 one-dose screen, 48 h (100 = growth as untreated, 0 = no growth, -100 = all killed)
In one assay the test system is SR leukemia. The conditions noted are these: 10 µM unless noted.
For the next assay, the system named is OVCAR-8 ovarian. As to conditions: 10 µM unless noted.
For the next assay, the system named is OVCAR-5 ovarian. The conditions noted are these: 10 µM unless noted.
The next assay has as its system OVCAR-4 ovarian. The conditions noted are these: 10 µM unless noted.
The test system of a further assay is SK-OV-3 ovarian. The conditions noted are these: 10 µM unless noted.
The subject of a further assay is IGROV1 ovarian. The conditions noted are these: 10 µM unless noted.
For another assay, the system named is OVCAR-3 ovarian. The conditions noted are these: 10 µM unless noted.
The next assay relates to HS 578T breast. The conditions noted are these: 10 µM unless noted.
In another assay the test system is NCI/ADR-RES ovarian. The conditions noted are these: 10 µM unless noted.
The next assay deals with T-47D breast. As to conditions: 10 µM unless noted.
A further assay relates to BT-549 breast. The conditions noted are these: 10 µM unless noted.
In the next assay the test system is MDA-MB-435 melanoma. As to conditions: 10 µM unless noted.
The test system of the next assay is SW-620 colon. As to conditions: 10 µM unless noted.
The test system of the next assay is MCF7 breast.
A further assay deals with HCT-116 colon. As to conditions: 10 µM unless noted.
The next assay deals with HCC-2998 colon. As to conditions: 10 µM unless noted.
Another assay concerns KM12 colon. As to conditions: 10 µM unless noted.
The next assay deals with RPMI-8226 leukemia. As to conditions: 10 µM unless noted.

Structures are written as SMILES. “And” between values parts separate entries of the source, which are not always exact repeats. Identical values can stand only once. This is part of a sample that, as a whole, favours compounds with a hit. Of some 83,000 tested, about 20% had one in any assay.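 How to read the values: 0–100, growth inhibition (40 = 60% inhibited); 0, no net growth; -100 to 0, cell death (-40 = 40% of starting cells died; -100 = all dead).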 Unmarked numbers belong to inactive results. The source made the active and inactive calls. The calls were made as follows: active = growth percent below 10; inactive = the rest.

`c1cc2c(cc1-c1cnc3nonc3n1)OCO2`: the growth in the assay on SR leukemia is 21.4%; in the assay on OVCAR-8 ovarian it was 92.4%; in the assay on OVCAR-5 ovarian, 93.7%; with OVCAR-4 ovarian, 95.3%; with SK-OV-3 ovarian, 82.8%; in the assay with IGROV1 ovarian, 102%. In addition, the growth with OVCAR-3 ovarian is 70.5%; in the assay with HS 578T breast it was 99.1%; in the assay on NCI/ADR-RES ovarian it was 93.2%; in the assay on T-47D breast, 57.7%; in the assay with BT-549 breast, 95.2%; with MDA-MB-435 melanoma, 103%. For the same molecule, the growth is 83% with SW-620 colon, 49.5% with MCF7 breast (10 µM unless noted), 102% with HCT-116 colon and 107% with HCC-2998 colon.

With `COc1ccc(-n2c(COc3ccc(F)cc3)n[nH]c2=S)cc1`, the growth was 120% in the assay on SR leukemia; 112% with OVCAR-8 ovarian; 110% in the assay with OVCAR-5 ovarian; 105% in the assay on OVCAR-4 ovarian; 109% in the assay with SK-OV-3 ovarian; 96.4% in the assay on IGROV1 ovarian. For the same molecule, the growth was 103% in the assay with OVCAR-3 ovarian; 108% in the assay on HS 578T breast; 103% in the assay with NCI/ADR-RES ovarian; 101% in the assay on T-47D breast; 181% in the assay on BT-549 breast; 105% in the assay with MDA-MB-435 melanoma. Also, the growth is 104% in the assay on SW-620 colon; 107% with MCF7 breast (10 µM unless noted); 101% with HCT-116 colon; 113% with HCC-2998 colon; 110% in the assay with KM12 colon.

For the molecule `COc1ccc2c(c1)N(Cc1ccc(Cl)cc1)CCC2N1CCCC1=O` (configuration not stated), the growth in the assay on SR leukemia is 34.2%; with OVCAR-8 ovarian, 50%; in the assay with OVCAR-5 ovarian, 66%; with OVCAR-4 ovarian it was 34%; with SK-OV-3 ovarian it was 43.4%; in the assay on IGROV1 ovarian it was 13.2%. The growth is 43.8% in the assay with OVCAR-3 ovarian; 10.7% in the assay on HS 578T breast; 53.3% in the assay on NCI/ADR-RES ovarian; 31.5% in the assay on T-47D breast; 16.1% in the assay with BT-549 breast; 46.2% in the assay on MDA-MB-435 melanoma. Further, the growth in the assay on SW-620 colon was 72.1%; in the assay on MCF7 breast (10 µM unless noted), 35.5%; in the assay with HCT-116 colon, 55.1%; with HCC-2998 colon it was 49.7%; in the assay with KM12 colon, 50.4%.

For `Cc1cc(O)c2cc3c(O)c(O)ccc3cc2c1`, the growth is 101% in the assay with SR leukemia; 115% in the assay on RPMI-8226 leukemia; 81.5% in the assay on OVCAR-5 ovarian; 109% in the assay on SK-OV-3 ovarian; 98.1% in the assay on IGROV1 ovarian; 133% in the assay with OVCAR-3 ovarian. The growth with HS 578T breast is 110%; in the assay with NCI/ADR-RES ovarian it was 109%; with T-47D breast, 104%; in the assay with BT-549 breast, 109%; with MDA-MB-435 melanoma, 123%; with SW-620 colon, 114%. Besides, the growth was 139% in the assay with MCF7 breast (10 µM); 4.83% (active) and -31.7% (active) in the assay with MCF7 breast (100 µM); 102% in the assay on HCT-116 colon; 114% with HCC-2998 colon; 108% in the assay on KM12 colon.

Regarding `O=C1CCCN1C1CCN2CCCc3cccc1c32` (configuration not stated), the growth in the assay on SR leukemia was 83.5%; in the assay on OVCAR-8 ovarian, 103%; in the assay on OVCAR-5 ovarian, 99.9%; in the assay on OVCAR-4 ovarian it was 105%; in the assay on SK-OV-3 ovarian, 110%; with IGROV1 ovarian, 98.5%. The growth was 121% with OVCAR-3 ovarian; 112% in the assay on HS 578T breast; 108% in the assay on NCI/ADR-RES ovarian; 94.1% in the assay on T-47D breast; 134% with BT-549 breast; 108% with MDA-MB-435 melanoma. Further, the growth in the assay with SW-620 colon was 108%; in the assay with MCF7 breast (10 µM unless noted), 96.9%; in the assay with HCT-116 colon it was 101%; in the assay with HCC-2998 colon, 105%; with KM12 colon it was 109%.

Take `O=C(Nc1cccc(-n2ccc3c(NC(=O)c4ccccc4)nccc32)c1)c1ccc(N2CCOCC2)c(C(F)(F)F)c1`: the growth with SR leukemia was 2.76% (active); with OVCAR-8 ovarian, 16.3%; with OVCAR-5 ovarian, 41.1%; in the assay with OVCAR-4 ovarian it was 51.7%; with SK-OV-3 ovarian, -6.21% (active); in the assay with IGROV1 ovarian, 8.99% (active). Further, the growth in the assay on OVCAR-3 ovarian is 26.9%; with HS 578T breast, 55.5%; in the assay with NCI/ADR-RES ovarian, 14.3%; with T-47D breast, 7.57% (active); with BT-549 breast, 25.2%; in the assay on MDA-MB-435 melanoma it was 5.17% (active). In addition, the growth with SW-620 colon is 26.9%; in the assay on MCF7 breast (10 µM unless noted), 14%; in the assay on HCT-116 colon, 12.5%; in the assay on HCC-2998 colon it was 8.77% (active).

For `O=[N+]([O-])c1ccc(Sc2nc(Cl)nc(NC3CCCC3)n2)cc1`, the growth with SR leukemia is -28.3% [100 µM] (active); in the assay on RPMI-8226 leukemia, -7.18% [100 µM] (active); in the assay with OVCAR-5 ovarian, -90.5% [100 µM] (active); in the assay on OVCAR-4 ovarian, -100% [100 µM] (active); in the assay with SK-OV-3 ovarian, -100% [100 µM] (active); in the assay with IGROV1 ovarian, -67.8% [100 µM] (active). In addition, the growth in the assay with OVCAR-3 ovarian was -100% [100 µM] (active); in the assay on HS 578T breast, 11.7% [100 µM]; with NCI/ADR-RES ovarian it was -49.1% [100 µM] (active); in the assay on T-47D breast, -35.4% [100 µM] (active); in the assay with BT-549 breast, -97.1% [100 µM] (active); in the assay on MDA-MB-435 melanoma, -95.9% [100 µM] (active). Further, the growth is -63.1% [100 µM] (active) in the assay with SW-620 colon; -84.9% [100 µM] (active) with MCF7 breast (10 µM unless noted); -94.3% [100 µM] (active) with HCT-116 colon; -86.5% [100 µM] (active) in the assay on HCC-2998 colon; -96.9% [100 µM] (active) with KM12 colon.

`Cn1cnc([N+](=O)[O-])c1S(=O)(=O)Oc1ccccc1`: the growth in the assay on SR leukemia was 56.1%; with OVCAR-8 ovarian, 100%; in the assay with OVCAR-5 ovarian, 103%; in the assay on OVCAR-4 ovarian, 112%; in the assay with SK-OV-3 ovarian, 101%; with IGROV1 ovarian, 85.7%. The growth is 1.83% (active) in the assay with OVCAR-3 ovarian; 105% in the assay with HS 578T breast; 92% with NCI/ADR-RES ovarian; 5.06% (active) in the assay with T-47D breast; 100% in the assay with BT-549 breast; 101% in the assay with MDA-MB-435 melanoma. Also, the growth is 56% in the assay on SW-620 colon, 84.3% in the assay with MCF7 breast (10 µM unless noted), 68.4% in the assay on HCT-116 colon and 101% in the assay on HCC-2998 colon.

As to `CCCCCCCC/C=C/CCCCCCCC1=NC(C)(C)CN1C(C)C`, the growth with SR leukemia is -46.7% (active); with OVCAR-8 ovarian, -20.8% (active); with OVCAR-5 ovarian, 58.1%; in the assay on OVCAR-4 ovarian it was 18.9%; with SK-OV-3 ovarian, 55.4%; with IGROV1 ovarian it was -29.9% (active). Besides, the growth was -55.7% (active) with OVCAR-3 ovarian; 6.92% (active) with HS 578T breast; -6.48% (active) in the assay on NCI/ADR-RES ovarian; -29.2% (active) with T-47D breast; 60.9% in the assay with BT-549 breast; -58.3% (active) with MDA-MB-435 melanoma. Besides, the growth in the assay with SW-620 colon was -69.8% (active); in the assay on MCF7 breast (10 µM unless noted), -60.5% (active); in the assay on HCT-116 colon, -74.8% (active); with HCC-2998 colon, -91.8% (active); in the assay with KM12 colon it was -77.1% (active).

Regarding `COc1ccccc1/C=N\Nc1ccc([N+](=O)[O-])cn1`, the growth with SR leukemia was 104%; in the assay on OVCAR-8 ovarian it was 106%; in the assay with OVCAR-5 ovarian it was 108%; with OVCAR-4 ovarian it was 115%; in the assay with SK-OV-3 ovarian, 108%; in the assay on IGROV1 ovarian, 102%. Moreover, the growth in the assay on OVCAR-3 ovarian was 117%; in the assay on HS 578T breast it was 124%; in the assay with NCI/ADR-RES ovarian, 107%; in the assay with T-47D breast, 94.8%; in the assay on BT-549 breast it was 101%; in the assay with MDA-MB-435 melanoma, 104%. Further, the growth was 124% with SW-620 colon; 96.2% in the assay on MCF7 breast (10 µM unless noted); 96.5% in the assay with HCT-116 colon; 100% in the assay with HCC-2998 colon; 106% in the assay on KM12 colon.

Values taken from PubChem BioAssay (NCI).
